# Compound activity: PubChem, Johns Hopkins Ion Channel Center
# KCNQ2 pot: potentiators of rat KCNQ2 potassium channel; Potassium voltage-gated channel subfamily KQT member 2 (Rattus norvegicus), O88943; CHO-K1 KCNQ2, FluxOR thallium flux fluorescence; active compounds read high; B-score at 10 µM; 310,000 compounds, 0.54% hits;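 active = fluorescence ratio B-score at least 3 SD of library B-scores, with initial fluorescence B-score within 3 of them, cut at about 5.3 in these data; same plate scores as AID 2156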;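 also: B-score of peak minus minimum over baseline fluorescence ratio after K+ and Tl+ stimulus; positive B-score means potentiation of KCNQ2 with more thallium influx and brighter signal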
# Target sequence (O88943 whole entry, looked up): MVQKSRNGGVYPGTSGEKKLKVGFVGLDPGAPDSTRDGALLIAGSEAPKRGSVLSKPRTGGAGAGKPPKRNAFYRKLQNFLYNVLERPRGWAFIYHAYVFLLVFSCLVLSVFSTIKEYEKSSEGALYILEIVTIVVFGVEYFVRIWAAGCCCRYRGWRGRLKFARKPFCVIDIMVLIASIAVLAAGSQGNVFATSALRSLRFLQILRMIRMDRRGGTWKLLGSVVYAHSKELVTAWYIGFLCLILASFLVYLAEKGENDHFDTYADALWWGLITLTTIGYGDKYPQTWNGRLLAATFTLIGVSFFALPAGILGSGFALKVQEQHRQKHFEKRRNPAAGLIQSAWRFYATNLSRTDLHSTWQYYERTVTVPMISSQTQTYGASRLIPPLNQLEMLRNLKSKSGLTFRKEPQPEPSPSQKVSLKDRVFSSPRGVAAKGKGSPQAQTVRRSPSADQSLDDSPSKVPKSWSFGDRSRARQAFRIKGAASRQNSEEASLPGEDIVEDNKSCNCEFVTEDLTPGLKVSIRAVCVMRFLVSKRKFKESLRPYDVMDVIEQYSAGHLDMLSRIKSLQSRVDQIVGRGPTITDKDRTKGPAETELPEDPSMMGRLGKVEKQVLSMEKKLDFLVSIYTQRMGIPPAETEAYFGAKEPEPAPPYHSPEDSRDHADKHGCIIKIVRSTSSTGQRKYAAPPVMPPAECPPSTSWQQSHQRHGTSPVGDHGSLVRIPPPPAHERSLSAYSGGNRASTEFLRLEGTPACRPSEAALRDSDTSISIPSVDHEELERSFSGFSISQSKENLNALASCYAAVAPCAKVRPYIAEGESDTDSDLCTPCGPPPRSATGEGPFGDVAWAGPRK
# KCNQ2 block: rat KCNQ2 potassium channel inhibitors, primary screen, cell-based, CHO-K1, FluxOR thallium flux, B-score; 20 min; active compounds read low; AID 2156, 2009; 310,000 compounds, 1.1% hits; B-score at 10 µM; Potassium voltage-gated channel subfamily KQT member 2 (Rattus norvegicus), O88943;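 active = fluorescence ratio B-score at most minus 3 library SDs, with starting brightness B-score within 2 library SDs, cut at about -5.5 in these data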
# Hits are given with their value; – = inactive; · = no result shown. Hits are enriched below; roughly 1.6% of the tested compounds scored in any of these assays.
SMILES,KCNQ2 pot,KCNQ2 block
CCC1(C)Cc2ccccc2-c2nc(-c3ccccc3)oc(=O)c21 (stereo not drawn),–,-5.5
COc1ccc(OC)c(S(=O)(=O)NC2CC(=O)N(c3cccc(F)c3)C2)c1 (stereo not drawn),·,–
CC(C)CC(NC(=O)c1ccc(Cl)cc1)C(=O)OCc1cc([N+](=O)[O-])cc2c1OCOC2 (stereo not drawn),·,–
Cc1ccc(-c2csc(NC(=O)CCNC(=O)c3ccco3)n2)cc1,·,–
COc1ccc(CN2C(=O)c3ccccc3C2C(=O)NC2CCCCCC2)c(OC)c1 (stereo not drawn),·,–
O=C(CSc1nnc(-c2ccco2)n1Cc1ccco1)NCc1cccs1,–,–
O=C(CN1CCCCCC1)Nc1ccc(Oc2ccccc2)cc1,9.03,–
CN(C)CCn1c2c(c(SCC(=O)Nc3cccc4ccccc34)nc1=O)CCC2,–,–
CCN(CC(=O)Nc1c(F)cccc1F)C(=O)C1Cc2ccccc2CN1S(=O)(=O)CC (stereo not drawn),·,–
CC(C)c1c(C(=O)N/N=C/c2ccc(C(F)(F)F)cc2)nnn1-c1nonc1N,·,–
N#CCSc1nc2c(c(=O)n1Cc1ccco1)C1(CCCC1)Cc1ccccc1-2,·,–
COc1ccc(Cl)cc1Nc1ncnc2sc(C)c(S(=O)(=O)N3CCC(C)CC3)c12,–,-6.7
O=c1cc2c(n[nH]1)-c1ccccc1CC2,–,–
O=S(=O)(CCOc1ccccc1)c1nc2ccccc2[nH]1,·,–
COc1ccc(Cc2c(C)nc(N)nc2Cl)cc1,–,–
Cc1cc(NC(=O)CN(C)CCOc2ccccc2)ccc1Br,·,–
CC(=O)N(C1=C(Cl)C(=O)c2ccccc2C1=O)C1CCCCC1,–,-5.7
COc1ccccc1/C=C(/CC(=O)NCc1ccc2c(c1)OCO2)c1nc2ccccc2s1,·,–
CCN(C(=O)/C=C/c1ccc2c(c1)OCO2)c1ccccc1,–,-5.99
COc1ccc(OC)c(CCNC(=O)c2ccc3c(c2)N(Cc2ccc(F)cc2)CCS3)c1,·,–
O=C1CCN(Cc2ccccc2)N1,–,–
CCOC(=O)C1CCN(C(=O)C2CCCN(S(=O)(=O)c3ccc(OCC)c(Cl)c3)C2)CC1 (stereo not drawn),–,–
NC(=O)C1(N2CCCCC2)CCN(CC(=O)Nc2ccc(Oc3ccccc3)cc2)CC1,–,–
C=C(C)c1cccc(C(C)(C)NC(=O)Nc2nnc(C(C)C)s2)c1,–,-7.8
Cc1cc(N2CCOCC2)ccc1/C=C\[N+](=O)[O-],–,-7.1
SMILES,KCNQ2 pot,KCNQ2 block
COC(=O)c1cn(Cc2ccccn2)c(=O)c2ccccc12,–,–
CCO/C(C)=N/n1c2nc3ccccc3nc2c2c(=O)n(CC(C)C)c(C)nc21,–,-5.6
CCCCCc1ccc(C(=O)CCCC)c(=S)[nH]1,8,–
CCn1c(=O)c2sccc2n(Cc2cc(C(=O)OC)ccc2OC)c1=O,·,–
CCc1ccc(N(CC(=O)NC(C)(C)C)C(=O)CCC(=O)Nc2ccccn2)cc1,–,–
c1ccc(N2CCOCC2)c(Nc2nc3ccccc3n3cnnc23)c1,–,-6.3
CCOC(=O)c1c(N)sc(C(=O)OC)c1C,–,–
C=CCc1cccc(/C=N/NC(=O)c2ccccc2Br)c1O,9.6,–
CCOC(=O)c1c(C(=O)OCC)c(C)n(CCc2ccccc2)c1C,–,-5.8
Nc1nc2ccccc2n1CCOc1ccc(F)cc1,–,–
Cc1oc(-c2ccccc2)nc1Cn1cccc1C1=NC(c2ccccc2)CO1 (stereo not drawn),–,-6
Cc1ccc(NC(=O)c2cncc(Br)c2)nc1,–,–
COc1ccc(CCN(Cc2cc3cc(C)c(C)cc3nc2Cl)C(=O)C2CC2)cc1,–,-6.5
COc1ccccc1NC(=O)c1sc2ncn(Cc3ccccc3C)c(=O)c2c1C,–,-5.8
CC(C)NC(=O)CN(Cc1ccc(F)cc1)C(=O)CCC(=O)Nc1ccccn1,–,–
Cc1cccc(OCC(=O)Nc2cccc(-c3nnc(-c4ccccc4)o3)c2)c1C,–,–
Cc1ccc(S(=O)(=O)N2CCC(=O)N(C(COCc3ccc(Cl)cc3Cl)Cc3ccccc3)CC2)cc1 (stereo not drawn),–,-6
Oc1c(CN2CCN(c3ccccc3)CC2)cc(Br)c2cccnc12,–,–
CC(=O)N(C(C)=O)n1c(C)nc2sc3c(c2c1=O)CCCC3,–,–
Cc1[nH]n(-c2ccccc2)c(=O)c1C(c1ccccc1[N+](=O)[O-])C(C#N)C#N (stereo not drawn),·,–
Cc1ccc(NC(=O)NCC2CCN(Cc3cc(C)ccc3Cl)CC2)c(C)c1,–,–
O=c1[nH]c2ccccc2cc1CN(Cc1ccco1)S(=O)(=O)c1ccccc1,·,–
O=C(CN(c1ccc(Cl)cc1)S(=O)(=O)c1ccccc1)N1CCN(c2ccccc2)CC1,–,-7.41
Cc1sc2ncn(CCn3cnc4sc(C)c(C)c4c3=O)c(=O)c2c1C,·,–
COc1cc(/C=C2\SC(=S)N(NC(=O)c3ccccc3O)C2=O)ccc1O,·,–
SMILES,KCNQ2 pot,KCNQ2 block
COc1ccc(Cl)cc1/C=N/NC(=O)c1c(-c2ccccc2)noc1C,–,-6.17
O=C1CSC(c2ccccc2F)N1CCN1CCCCC1 (stereo not drawn),–,–
Cc1ccc(C)c(OCC(=O)Nc2ccc(S(=O)(=O)Nc3ncccn3)cc2)c1,–,–
O=C(O)CC1(O)C(=O)N(Cc2ccccc2)c2ccccc21 (stereo not drawn),–,–
C=C1SC(Nc2c(C)cccc2C)=NC12CCCCC2,·,–
CCOc1ccccc1N(CC(=O)NCCc1ccccc1)C(=O)CCC(=O)Nc1ccccn1,–,–
CC(NCC(O)COCCC12CC3CC(CC(C3)C1)C2)c1ccccc1 (stereo not drawn),–,-7.7
O=C(c1cccc(Cl)c1)N1CCC(=O)N(C(COCc2ccccc2)Cc2ccccc2)CC1 (stereo not drawn),–,-5.8
O=C(Nc1cc2c3c(c1)C1CCCC1CN3CC1CCCC21)c1ccccc1 (stereo not drawn),·,–
CCc1nn2cc(C(=O)c3cc(Cl)ccc3O)cnc2c1-c1ccc(F)cc1,–,-5.6
Cc1nnc(SC(C)C(=O)Nc2ccc(Cl)cn2)n1Cc1ccccc1 (stereo not drawn),–,-6.15
Clc1ncnc2scc(-c3ccccc3)c12,–,–
CCOc1ccccc1NC(=O)CSc1nnc(CNC(=O)c2cccs2)o1,–,–
COc1ccc(OC)c(-c2nc(C(=O)NCC3CCCO3)cc3c2[nH]c2ccccc23)c1 (stereo not drawn),·,–
CCOC(=O)CC1(NC(=O)C2CCC(=O)N(CCc3ccccc3)C2)CCCCC1 (stereo not drawn),–,-6.35
Cc1ccc([N+](=O)[O-])cc1NC(=O)c1c(-c2ccccc2)noc1C,·,–
O=C(COc1ccc(-c2nnc(N3CCCCC3)c3ccccc23)cc1)N1CCCCC1,·,–
O=C(NNC(=S)NC(=O)c1sc2ccccc2c1Cl)c1ccc(Cl)cc1,13,–
